Source: PubChem BioAssay
This is a sample that favours compounds with a hit; in the whole collection about 18% have one here.
HepG2 viability: HepG2 cytotoxicity, counter-screen for TGF-b inhibitors | HepG2 CAGA-GFP viability, ATP luminescence, 18 h | Potency, µM (series often up to 46.1 µM), usual class: cytotoxic | 410,000 tested, 0.76% active
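HepG2 CAGA-GFP cells (1000/well, DMEM with 1% FBS) received compound, then TGF-beta at 500 pg/mL final, and were incubated 18 hours at 37 degrees C. Viability was read by CellTiter-Glo luminescence. Media-only wells were set as complete cell-killing and DMSO as no toxicity.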
IL1B secr inh: blocks inflammasome-driven IL-1 beta release; 360,000 tested, 4.7% active; activity change, % at 57.5 µM; THP-1 LPS/ATP IL-1B secretion, AlphaLISA, 16 h; hits give low values; AID 743279; in the data active = activity change below about -50%; inconclusive = mostly about -30% to -49%
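Secreted IL-1B measured by AlphaLISA bead assay after 16 h compound exposure of THP-1 cells; compounds (final up to 57.5 uM) added 1 h before LPS (250 ng/mL) and ATP (1.25 mM) stimulation; lower signal means less secretion.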
TDP1 cell CPT: DT40-hTDP1 cell growth loss with CPT | chicken DT40 Tdp1-/-;hTDP1 cells + 20 nM CPT, ATP luminescence, 48 h | Potency, µM (top dose mostly 46.2 µM), most hits filed as inhibitors | 420,000 tested, 12% active | AID 686979; note: nearly all actives have a fitted effect of over 55% in size
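Chicken DT40 Tdp1-/- cells complemented with human TDP1, 400 cells/well, exposed to compounds plus 20 nM camptothecin for at least 48 h at 37 C; viability read as ATP content by CellTiter-Glo luminescence.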
TDP1 cell noCPT: qHTS for Inhibitors of human tyrosyl-DNA phosphodiesterase 1 (TDP1): qHTS in cells in absence of CPT; Potency, µM (series often up to 46.2 µM), most hits filed as inhibitors; AID 686978, 2013; DT40 Tdp1-/- hTDP1 cells, no CPT, ATP luminescence, 48 h; 420,000 tested, 15% active; note: nearly all actives have a fitted effect of over 55% in size
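Compound effects on proliferation are scored in DT40 Tdp1-/-;hTDP1 cells in the absence of CPT. ATP levels (CellTiter-Glo luminescence) are recorded after a ≥48 hr, 37 °C incubation.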
TGFb SMAD3 inh: TGF-b pathway inhibition; HepG2 CAGA-GFP TGF-b/SMAD3 reporter, GFP fluorescence, 18 h; TGF-beta stimulated, 500 pg/mL final; Potency, µM (top dose mostly 46.1 µM), actives largely listed as inhibitors; 410,000 tested, 1.2% active; note: nearly all actives have a fitted effect of over 65% in size
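GFP signal (ex488/em500-530) from TGF-beta-stimulated HEPG2 CAGA-GFP cells, 500 pg/mL final, 18 h at 37 degrees C in DMEM plus 1% FBS, normalized to unstimulated and DMSO-stimulated controls.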
TDP1 block: inhibitors of human tyrosyl-DNA phosphodiesterase TDP1 | Q9NUW8 | recombinant TDP1, AlphaScreen DNA substrate cleavage | Potency, µM (top dose mostly 130 µM), actives largely listed as inhibitors | 350,000 tested, 0.28% active; note: nearly all actives have a fitted effect of over 40% in size
Target sequence (Q9NUW8 whole entry, looked up): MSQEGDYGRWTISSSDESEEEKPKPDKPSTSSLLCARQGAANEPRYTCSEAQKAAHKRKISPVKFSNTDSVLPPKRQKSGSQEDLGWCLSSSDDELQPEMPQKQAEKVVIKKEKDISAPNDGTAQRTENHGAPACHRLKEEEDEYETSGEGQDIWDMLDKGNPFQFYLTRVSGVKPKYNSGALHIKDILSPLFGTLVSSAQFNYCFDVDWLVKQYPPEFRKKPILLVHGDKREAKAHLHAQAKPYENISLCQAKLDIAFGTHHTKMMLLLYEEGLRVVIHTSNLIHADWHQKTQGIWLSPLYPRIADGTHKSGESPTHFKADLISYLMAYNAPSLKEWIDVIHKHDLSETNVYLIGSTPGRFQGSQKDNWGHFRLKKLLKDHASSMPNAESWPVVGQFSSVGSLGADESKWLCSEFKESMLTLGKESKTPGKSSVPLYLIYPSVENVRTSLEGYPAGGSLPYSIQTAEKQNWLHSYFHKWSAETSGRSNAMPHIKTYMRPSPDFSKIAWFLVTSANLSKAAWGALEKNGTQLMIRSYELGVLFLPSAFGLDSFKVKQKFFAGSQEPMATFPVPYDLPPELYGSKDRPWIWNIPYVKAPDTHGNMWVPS
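Compounds were preincubated with Tdp1 (1 nM final) for 15 min at room temperature before substrate (15 nM final) started a 5 min reaction; beads (10 ug/ml final) were then added for 10 min before AlphaScreen detection.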
Of the large screens only hits and unclear results are named; the others gave an inactive call. Unless noted, calls come from the whole dose curve; as a rule, active = well fitted curve in the direction sought with a large enough effect; inconclusive = small, poorly fitted or top-dose-only effect, or another doubt; inactive = no such curve, though single readings can be large; an effect the other way counts as inactive or inconclusive.

Cc1ccc(CNC(=O)CCCn2c(=O)c3ccccc3n(CC(=O)Nc3ccc(C)cc3)c2=O)cc1	none (no result: IL1B secr inh)
COC(CN(C(=O)CCl)C(C(=O)NC1CCCC(C)C1C)c1ccc(C)cc1)OC (stereo unspecified)	IL1B secr inh -100, TDP1 cell CPT 5.2µM, TDP1 cell noCPT 21µM
O=C(CSc1nc2ccccc2[nH]1)NC1CCCC1	TDP1 block 45µM
Cc1ccc(F)cc1NC(=O)CSc1n[nH]c(N)n1	none
Cc1c(Cc2ccccc2)sc(/N=C/c2ccc3ccccc3c2)c1C(N)=O	TDP1 cell CPT 0.73µM, TDP1 cell noCPT 0.82µM
Cc1cc(=O)oc2c(C)c(OCC(=O)N3CCN(C(=O)C4COc5ccccc5O4)CC3)ccc12 (stereo unspecified)	TDP1 cell CPT inconclusive, TDP1 cell noCPT 16µM
CCCCN(CC)CCCNC(=O)CS(=O)(=O)Cc1nc(-c2ccc(C)cc2)oc1C	TDP1 cell CPT inconclusive, TDP1 cell noCPT 21µM, TGFb SMAD3 inh inconclusive (no result: IL1B secr inh)
CCCCOC(=O)c1c(C)oc2ccc(NS(=O)(=O)c3ccc4c5c(cccc35)C(=O)N4)cc12	TDP1 cell CPT inconclusive, TDP1 cell noCPT 18µM, TGFb SMAD3 inh 14µM
CCNC(=O)C1(C)CCN(C(=O)c2cccnc2SC)C1 (stereo unspecified)	none (no result: TDP1 block)
Cc1ccc(-c2nnc(NCc3nc4ccccc4[nH]3)c3ccccc23)cc1S(=O)(=O)N1CCOCC1	TDP1 cell CPT 14.6µM, TDP1 cell noCPT 10.3µM, TGFb SMAD3 inh inconclusive
Cc1ccc(Sc2ccc([N+](=O)[O-])cc2[N+](=O)[O-])nc1	IL1B secr inh -187.5, TDP1 cell CPT 2.59µM, TDP1 cell noCPT 2.91µM
Cn1c2ccccc2c2cnn(CC(=O)Nc3ccccc3C(F)(F)F)c(=O)c21	none (no result: IL1B secr inh)
Cc1oc(-c2ccccc2F)nc1CS(=O)(=O)CC(=O)N1CCN(c2ccc(Cl)cc2)CC1	TDP1 cell CPT 26µM, TDP1 cell noCPT 21µM, TGFb SMAD3 inh inconclusive (no result: IL1B secr inh)
CCC(=O)c1ccc(OCC(O)CN(CCc2ccccc2)Cc2ccccc2)cc1 (stereo unspecified)	IL1B secr inh -80.0, TDP1 cell CPT inconclusive, TDP1 cell noCPT 20.6µM, TGFb SMAD3 inh inconclusive
O=C(NCCS(=O)(=O)c1ccc(Br)cc1)c1c(F)cccc1F	none
CCCCC(=O)OC1=C(C(=O)c2ccccc2)N(CC)S(=O)(=O)c2ccccc21	TDP1 cell CPT 21µM, TDP1 cell noCPT 7.3µM, TGFb SMAD3 inh inconclusive (no result: IL1B secr inh)
CC(NC(=O)c1cc(S(=O)(=O)N(C)C)ccc1Cl)c1ccc(-n2ccnc2)cc1 (stereo unspecified)	none
Cc1cccc2cc(C#N)c(SCC(=O)N3CC(=O)Nc4ccccc43)nc12	TDP1 cell CPT 2.6µM, TDP1 cell noCPT 2.1µM, TGFb SMAD3 inh inconclusive
Cc1ccc(C)c(N2CCN(C(=O)c3ccc4nc(N5CCOCC5)sc4c3)CC2)c1	TDP1 cell CPT inconclusive, TDP1 cell noCPT 13µM
COc1ccc(Cl)cc1C(=O)NNC(=O)C1COc2ccccc2O1 (stereo unspecified)	TDP1 cell CPT inconclusive, TDP1 cell noCPT inconclusive
Cn1c(=O)cc(SCC(=O)N2CCN(c3ccccc3F)CC2)c2cc(Cl)ccc21	TDP1 cell CPT inconclusive, TDP1 cell noCPT inconclusive (no result: IL1B secr inh)
O=C(O)Cn1cc(/C=N/Nc2ccc([N+](=O)[O-])cn2)c2ccccc21	none (no result: TDP1 block)
